High-throughput results as filed in PubChem.
L3MBTL1 block: qHTS Assay for the Inhibitors of L3MBTL1; Lethal(3)malignant brain tumor-like protein 1 (Homo sapiens), Q9Y468; AlphaScreen L3MBTL1–H3K9me1 peptide binding; Potency, µM (highest dose often 57.1 µM), hits mostly inhibitors; 0.66% of 230,000 active; note: nearly all actives have a fitted effect of over 60% in size
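Read-out is AlphaScreen signal from streptavidin donor and nickel chelate acceptor beads (10 ug/mL final each) bridging L3MBTL1 (50 nM) and biotinylated K9-monomethylated H3(1-15) peptide (75 nM), after 30 min compound exposure at room temperature.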
FEN1 inh: qHTS Assay for the Inhibitors of Human Flap endonuclease 1 (FEN1). Recombinant FEN1 flap cleavage, fluorescence, 15 min. Potency, µM (titrated, usually from 114 µM), actives largely listed as inhibitors. 0.35% of 390,000 active. AID 588795, 2011; note: nearly all actives have a fitted effect of over 65% in size
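With each library titrated from low to high concentration, compounds met 10 nM FEN1 for 15 min at room temperature before 50 nM substrate was added; readings at 0 and 15 min fed four-parameter Hill curve fits.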
WRN inhibitor: qHTS for Inhibitors of WRN Helicase; WRN helicase unwinding, fluorescent forked duplex, kinetic; Potency, µM (highest dose often 114 µM), hits mostly inhibitors; 0.46% of 360,000 active; note: nearly all actives have a fitted effect of over 55% in size
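Enzyme (20 nM final) and test compound sit together 15 min at room temperature before substrate addition. Substrate is a single-forked duplex oligonucleotide (100 nM) labelled with fluorophore and quencher, with 2 mM ATP; helicase unwinding raises red fluorescence, read kinetically.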
APEX1 inh: qHTS Assay for Inhibitors of the Human Apurinic/apyrimidinic Endonuclease 1 (APE1) | DNA repair nuclease/redox regulator APEX1 (Homo sapiens), P27695 | recombinant APE1, TAMRA/BHQ-2 abasic DNA cleavage fluorescence | Potency, µM (doses to about 65.8 µM), usual class: inhibitors | 0.35% of 350,000 active; note: nearly all actives have a fitted effect of over 55% in size
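Kinetic fluorescence read (525 ex/598 em nm, three reads 60 s apart) of AP-site incision; signal = third minus first read. Enzyme 0.75 nM, dual-labelled THF duplex 50 nM, compound preincubation 15 min RT.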
RECQ1 helicase: qHTS Assay for Inhibitors of RecQ-Like Dna Helicase 1 (RECQ1); Potency, µM (doses to about 57.3 µM), most hits filed as inhibitors; 0.54% of 240,000 active; RECQ1 DNA unwinding, red fluorescence kinetic read; note: nearly all actives have a fitted effect of over 30% in size
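50 nM RECQ1T1 preincubated 15 min with compound in Tris pH 8.0 buffer with MgCl2, DTT, Tween-20 and 2.5 ug/ml poly(dI-dC); started with 200 nM TAMRA/BHQ-2 forked duplex and 2 mM ATP. Unwinding read as fluorescence (525/598 nm), two reads 2 h apart.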
BLM inh: qHTS Assay for Inhibitors of Bloom's syndrome helicase (BLM); RecQ-like DNA helicase BLM (Homo sapiens), P54132; recombinant BLM DNA unwinding, fluorescence dequenching; Potency, µM (doses to about 56.1 µM), most hits filed as inhibitors; 0.2% of 350,000 active; AID 2528, 2010; note: nearly all actives have a fitted effect of over 35% in size
Target sequence (P54132 whole entry, looked up): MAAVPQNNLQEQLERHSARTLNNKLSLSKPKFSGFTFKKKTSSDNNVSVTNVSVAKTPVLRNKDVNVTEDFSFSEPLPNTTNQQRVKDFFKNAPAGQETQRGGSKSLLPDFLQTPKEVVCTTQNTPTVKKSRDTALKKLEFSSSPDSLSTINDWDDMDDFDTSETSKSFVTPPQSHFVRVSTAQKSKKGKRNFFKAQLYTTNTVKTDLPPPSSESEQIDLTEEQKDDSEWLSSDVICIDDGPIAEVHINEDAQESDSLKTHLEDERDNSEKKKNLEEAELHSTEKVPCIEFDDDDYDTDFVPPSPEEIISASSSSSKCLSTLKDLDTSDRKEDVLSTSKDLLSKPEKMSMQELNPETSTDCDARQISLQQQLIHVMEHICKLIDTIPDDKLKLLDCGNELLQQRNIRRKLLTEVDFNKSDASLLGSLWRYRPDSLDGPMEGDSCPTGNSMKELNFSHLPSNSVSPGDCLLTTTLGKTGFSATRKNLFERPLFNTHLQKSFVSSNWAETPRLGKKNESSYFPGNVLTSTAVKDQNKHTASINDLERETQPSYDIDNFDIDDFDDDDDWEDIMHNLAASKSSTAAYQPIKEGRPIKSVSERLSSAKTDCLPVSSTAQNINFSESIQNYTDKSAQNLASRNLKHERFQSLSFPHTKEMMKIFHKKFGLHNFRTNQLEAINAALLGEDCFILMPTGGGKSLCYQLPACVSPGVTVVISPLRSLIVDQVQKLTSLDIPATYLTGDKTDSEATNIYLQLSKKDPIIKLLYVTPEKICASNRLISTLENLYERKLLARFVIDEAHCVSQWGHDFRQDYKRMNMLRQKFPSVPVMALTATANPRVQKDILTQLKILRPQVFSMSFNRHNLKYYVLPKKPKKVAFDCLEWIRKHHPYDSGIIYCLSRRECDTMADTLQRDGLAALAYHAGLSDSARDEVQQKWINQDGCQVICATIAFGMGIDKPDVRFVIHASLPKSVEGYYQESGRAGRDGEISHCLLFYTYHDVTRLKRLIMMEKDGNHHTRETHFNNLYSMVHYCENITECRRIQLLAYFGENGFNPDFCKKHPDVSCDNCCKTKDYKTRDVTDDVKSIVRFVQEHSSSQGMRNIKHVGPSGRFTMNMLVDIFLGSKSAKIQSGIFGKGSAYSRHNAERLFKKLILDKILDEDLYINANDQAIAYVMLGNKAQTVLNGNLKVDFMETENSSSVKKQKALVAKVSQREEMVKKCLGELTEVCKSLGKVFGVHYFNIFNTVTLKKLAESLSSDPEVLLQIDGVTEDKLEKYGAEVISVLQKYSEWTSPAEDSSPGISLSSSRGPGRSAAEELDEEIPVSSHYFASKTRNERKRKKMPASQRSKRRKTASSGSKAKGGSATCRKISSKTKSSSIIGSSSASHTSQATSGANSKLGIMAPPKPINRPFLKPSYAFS
Numbers stand for hits; - = inactive; ? = inconclusive; . = not tested or not shown. A selection: hits, their analogues and other compounds. The true share with any hit is near 1%. Calls come from the whole dose curve; as a rule, active = well fitted curve in the direction sought with a large enough effect; inconclusive = small, poorly fitted or top-dose-only effect, or another doubt; inactive = no such curve, though single readings can be large; an effect the other way counts as inactive or inconclusive.

SMILES | L3MBTL1 block | FEN1 inh | WRN inhibitor | APEX1 inh | RECQ1 helicase | BLM inh
CN(C)c1ccc(/C=C2\CCc3ccccc32)cc1 | . | - | . | . | . | .
CC(C)c1noc(-c2ccccc2OCC(=O)Nc2cccc([N+](=O)[O-])c2)n1 | . | - | . | . | . | -
CCOC(=O)c1cc2c(=O)n3ccccc3nc2n(Cc2ccco2)c1=NC(=O)c1cccc(OC)c1 | - | - | - | - | - | ?
CC(C)(C)OC(=O)C[C@@H]1C/C=C\C[C@H](CC(=O)NCCO)C(=O)N2CCC[C@H]2COC1=O | - | - | - | 6.7µM | . | .
NC(=O)c1ccc([N+](=O)[O-])cc1 | . | . | . | - | - | .
CCNc1ncc2ncc(=O)n(Cc3ccc(F)cc3)c2n1 | . | . | . | - | - | -
O=C1OC2(c3cc(Br)c(O)c(Br)c3Oc3c2cc(Br)c(O)c3Br)c2c(Cl)c(Cl)c(Cl)c(Cl)c21 | . | . | . | 4.5µM | 5µM | .
O=C1c2cccc3cccc(c23)C(=O)N1c1ccc2ncccc2c1 | - | ? | 79µM | - | - | -
COc1ccc(/C=C/c2cc[n+](C)c3ccccc23)cc1OC | . | 45µM | . | . | . | .
COc1ccc(C(C)(C)C)cc1NC(=O)COC(=O)c1ccc([N+](=O)[O-])o1 | - | 25µM | - | - | - | -
COc1ccc(OC)c(NC(=O)C2=C(C)C(=O)OC23CCCCCC3)c1 | . | - | . | . | . | -
C=CC[n+]1c(/C=C2\C=Cc3cc(C)ccc3N2CC)ccc2ccccc21 | ? | 40µM | 50µM | - | - | -
COc1ccc(C(=O)Nc2nnc(Cc3cccs3)s2)cc1OC | - | - | - | - | - | -
O=C(O)C(c1ccccc1)N1C(=O)/C(=C\c2ccc(-c3ccccc3Cl)o2)SC1=S (stereo not given) | . | 50µM | 50µM | ? | . | ?
COc1cc2c(NC3CCN(C)CC3)nc(N3CCCCC3)nc2cc1OCCCN(C)C | . | 25µM | . | . | . | .
Cc1cc2cc3c(=O)[nH]c(=O)cc-3n(CC(O)C(O)C(O)CO)c2cc1C (stereo not given) | . | . | 56µM | . | . | .
CC(=O)NC(c1cccs1)c1cc([N+](=O)[O-])c2cccnc2c1O (stereo not given) | 10µM | - | - | - | - | -
Cc1cccc(OCC(=O)N(Cc2ccccc2)c2c(N)n(Cc3ccccc3)c(=O)[nH]c2=O)c1 | - | - | - | - | . | .
Cc1ccc(C)c(N2CCN(C(=O)c3ccc4nc(-c5ccco5)c(-c5ccco5)nc4c3)CC2)c1 | - | - | - | - | - | ?
Cc1cn(C)c(CC(=O)Nc2ccc(F)cc2Cl)c1C(=O)O | . | - | . | . | . | -
CC(=O)N1CCCc2cc(S(=O)(=O)N3CCCCC3)ccc21 | . | - | . | . | . | -
O=c1c2nc(Br)n([C@@H]3O[C@@H]4CO[P@@](O)(=S)O[C@H]4[C@H]3O)c2nc2[nH]c(-c3ccccc3)cn12 | . | . | . | 13µM | - | -
